Results on eight compounds are retold here after paper PMC5540273 (PLoS ONE, 2017).

Among the test systems are CSK; CSNK1A1L; CSNK1A1; CSNK1D; CSNK1E; CSNK1G1; CSNK1G2; CSNK1G3; CSNK2A1; CSNK2A2; DAPK1; DAPK2; DAPK3; DDR1; DDR2.
Holding throughout (settings): concentration: 1 μM, replicates: in singlicate; n = 1
The next assay deals with T1, CTK.
T1 construct: gene MATK

The subject of another assay is T2, DCAMKL1.
T2 construct: gene DCLK1

In another assay the test system is T3, DCAMKL2.
T3 construct: gene DCLK2

The test system of the next assay is T4, DCAMKL3.
T4 construct: gene DCLK3

A further assay deals with T5, DLK.
T5 construct: gene MAP3K12
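Also: KINOMEscan kinase panel screen.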

`Cc1ccc(-c2nc(Nc3ccncc3)c3ccccc3n2)s1` [GSK189015]: the “%Inh” value with CSK is 0%; with CSNK1A1L, 13%; with CSNK1A1 it was 24%; in the assay on CSNK1D it was 33%; in the assay on CSNK1E it was 22%; with CSNK1G1, 14%. The “%Inh” value amounted to 12% in the assay on CSNK1G2; 35% in the assay on CSNK1G3; 27% with CSNK2A1; 30% with CSNK2A2; 8% in the assay on CTK; 11% in the assay on DAPK1. The “%Inh” value with DAPK2 is on record as 0%; with DAPK3 it was 10%; with DCAMKL1, 17%; with DCAMKL2 it was 30%; in the assay on DCAMKL3, 15%; with DDR1, 61%. Besides, the “%Inh” value in the assay with DDR2 is 2%; with DLK, 0%.

As for `Cn1cncc1-c1cc2c(Nc3ccc(OCc4ccccc4)cc3)ncnc2cn1` [GW281179], the “%Inh” value with CSK was 4%; in the assay on CSNK1A1L, 4%; in the assay on CSNK1A1, 0%; with CSNK1D, 19%; in the assay on CSNK1E, 24%; with CSNK1G1, 9%. Moreover, the “%Inh” value in the assay on CSNK1G2 was found to be 0%; in the assay with CSNK1G3 it was 24%; in the assay with CSNK2A1 it was 0%; in the assay on CSNK2A2 it was 9%; in the assay with CTK it was 0%; in the assay on DAPK1, 0%. The “%Inh” value in the assay on DAPK2 was found to be 0%; in the assay with DAPK3, 7%; in the assay on DCAMKL1, 20%; in the assay on DCAMKL2 it was 14%; with DCAMKL3 it was 0%; with DDR1 it was 9%. Besides, the “%Inh” value with DDR2 was 0%; in the assay with DLK it was 27%.

As for `c1ccc(-c2ccnc3[nH]ccc23)cc1` [SB-693578], the “%Inh” value in the assay on CSK is reported as 0%; with CSNK1A1L, 20%; in the assay with CSNK1A1, 0%; in the assay on CSNK1D, 1%; with CSNK1E it was 42%; in the assay with CSNK1G1, 90.3%. Further, the “%Inh” value is on record as 0% in the assay on CSNK1G2; 5% with CSNK1G3; 0% with CSNK2A1; 0% with CSNK2A2; 0% with CTK; 0% in the assay with DAPK1. The “%Inh” value in the assay on DAPK2 is 0%; in the assay with DAPK3 it was 19%; in the assay on DCAMKL1 it was 16%; in the assay on DCAMKL2 it was 0%; in the assay with DCAMKL3, 0%; in the assay with DDR1, 23%. Moreover, the “%Inh” value is on record as 26% in the assay with DDR2 and 37% in the assay on DLK.

As for `Nc1ncnc2occ(-c3ccc4c(c3)CCN4C(=O)Cc3cc(F)ccc3F)c12` [GSK2645446], the “%Inh” value with CSK was 0%; with CSNK1A1L it was 1%; with CSNK1A1, 1%; in the assay on CSNK1D, 0%; with CSNK1E it was 30%; in the assay on CSNK1G1, 4%. The “%Inh” value in the assay with CSNK1G2 is given as 0%; with CSNK1G3 it was 38%; in the assay with CSNK2A1 it was 0%; in the assay with CSNK2A2, 11%; with CTK it was 0%; in the assay on DAPK1 it was 0%. For the same compound, the “%Inh” value stood at 0% in the assay with DAPK2; 0% in the assay on DAPK3; 10% in the assay on DCAMKL1; 0% in the assay on DCAMKL2; 0% in the assay on DCAMKL3; 0% in the assay with DDR1. For the same compound, the “%Inh” value was found to be 25% in the assay on DDR2 and 8% in the assay on DLK.

As for `Cc1ccc(NC(=O)Nc2ccc(Cl)cc2)cc1-c1ccc(C(=O)Nc2ccncc2)cc1` [GSK1398472], the “%Inh” value with CSK was determined as 0%; with CSNK1A1L, 1%; in the assay on CSNK1A1, 0%; in the assay with CSNK1D, 6%; in the assay with CSNK1E, 26%; with CSNK1G1 it was 2%. In addition, the “%Inh” value in the assay with CSNK1G2 came to 7%; with CSNK1G3, 36%; in the assay on CSNK2A1, 0%; in the assay on CSNK2A2 it was 0%; with CTK it was 0%; with DAPK1, 16%. For the same compound, the “%Inh” value is recorded as 0% in the assay on DAPK2; 15% with DAPK3; 18% in the assay on DCAMKL1; 0% in the assay on DCAMKL2; 0% in the assay with DCAMKL3; 99.8% in the assay on DDR1. Also, the “%Inh” value came to 64% in the assay on DDR2 and 0% in the assay with DLK.

For the compound `COc1ccc(CSc2nnc(-c3ccc4nccn4c3)o2)cc1C(F)(F)F`, the “%Inh” value was 0% with CSK; 0% in the assay on CSNK1A1L; 18% in the assay with CSNK1A1; 0% in the assay on CSNK1D; 0% in the assay on CSNK1E; 15% with CSNK1G1. For the same compound, the “%Inh” value was 0% in the assay with CSNK1G2; 0% with CSNK1G3; 0% with CSNK2A1; 21% in the assay with CSNK2A2; 0% in the assay on CTK; 0% with DAPK1. Further, the “%Inh” value is listed as 0% in the assay with DAPK2; 1% in the assay with DAPK3; 8% with DCAMKL1; 0% in the assay with DCAMKL2; 0% in the assay on DCAMKL3; 13% in the assay with DDR1. Further, the “%Inh” value in the assay on DDR2 and with DLK was 0% each time.

As to `Cc1ccc(NC(=O)Nc2ccccc2)cc1-c1ccc(C(=O)Nc2ccncc2)cc1` [GSK1398471], the “%Inh” value in the assay on CSK turned out to be 2%; in the assay on CSNK1A1L, 0%; with CSNK1A1 it was 0%; in the assay on CSNK1D, 13%; in the assay with CSNK1E, 24%; with CSNK1G1, 11%. Also, the “%Inh” value in the assay with CSNK1G2 is recorded as 13%; in the assay on CSNK1G3 it was 29%; in the assay with CSNK2A1, 6%; with CSNK2A2 it was 7%; in the assay on CTK, 0%; with DAPK1, 3%. The “%Inh” value came to 3% in the assay on DAPK2; 9% with DAPK3; 10% with DCAMKL1; 0% in the assay with DCAMKL2; 24% with DCAMKL3; 95% in the assay with DDR1. In addition, the entries for the “%Inh” value with DDR2 and in the assay with DLK were 38% and 9%, respectively.

Take `COc1ccc(-c2coc3ccc(-c4nnc(C)o4)cc23)cc1`: the “%Inh” value with CSK stood at 0%; in the assay on CSNK1A1L, 0%; in the assay with CSNK1A1, 0%; in the assay with CSNK1D, 0%; in the assay with CSNK1E, 0%; in the assay on CSNK1G1 it was 4%. Further, the “%Inh” value with CSNK1G2 came to 1%; in the assay on CSNK1G3, 0%; in the assay on CSNK2A1, 0%; with CSNK2A2, 15%; in the assay on CTK, 0%; in the assay with DAPK1, 0%. In addition, the “%Inh” value in the assay with DAPK2 is reported as 1%; in the assay with DAPK3 it was 0%; with DCAMKL1, 15%; in the assay on DCAMKL2, 0%; in the assay on DCAMKL3, 13%; in the assay with DDR1, 0%. The “%Inh” value in the assay on DDR2 and in the assay on DLK was 0% each time.
